# Measurements reported in PubChem BioAssay AID1224864 (Chung Lab, Department of Pediatrics, Emory University, 2016).
# Out of some 2,000 compounds screened, about 20 (1%) were called active. This is one part of a sample in which actives are shown more often than they occur. The rule behind the calls is not given here. Residues, ends and D or L forms follow the SMILES beside them. *: point of attachment. Boc = CC(C)(C)OC(=O)*; OBn = c1ccc(CO*)cc1
# Molecular target: Cystic fibrosis transmembrane conductance regulator (Homo sapiens) (UniProt P13569)
# Experiment: F508del-CFTR plasma membrane relocalization enhancers – imaging, HeLa, high-content microscopy, immunofluorescence, primary screen (AID 1224864);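 note: HeLa cells stably expressing F508del-CFTR stained with 3G11 antibody against NBD1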;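 for plasma membrane CFTR intensity: mean immunofluorescence in a thin cell-margin band taken as plasma membrane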
# Conditions: PM immunofluorescence imaging, 24 h, at 10 µM, stronger effect = higher value, relative to vehicle wells set at 100; total CFTR intensity: measured here: total cellular F508del-CFTR signal
# Cystic fibrosis transmembrane conductance regulator (Homo sapiens), sequence (P13569 whole entry, looked up, stated change not applied): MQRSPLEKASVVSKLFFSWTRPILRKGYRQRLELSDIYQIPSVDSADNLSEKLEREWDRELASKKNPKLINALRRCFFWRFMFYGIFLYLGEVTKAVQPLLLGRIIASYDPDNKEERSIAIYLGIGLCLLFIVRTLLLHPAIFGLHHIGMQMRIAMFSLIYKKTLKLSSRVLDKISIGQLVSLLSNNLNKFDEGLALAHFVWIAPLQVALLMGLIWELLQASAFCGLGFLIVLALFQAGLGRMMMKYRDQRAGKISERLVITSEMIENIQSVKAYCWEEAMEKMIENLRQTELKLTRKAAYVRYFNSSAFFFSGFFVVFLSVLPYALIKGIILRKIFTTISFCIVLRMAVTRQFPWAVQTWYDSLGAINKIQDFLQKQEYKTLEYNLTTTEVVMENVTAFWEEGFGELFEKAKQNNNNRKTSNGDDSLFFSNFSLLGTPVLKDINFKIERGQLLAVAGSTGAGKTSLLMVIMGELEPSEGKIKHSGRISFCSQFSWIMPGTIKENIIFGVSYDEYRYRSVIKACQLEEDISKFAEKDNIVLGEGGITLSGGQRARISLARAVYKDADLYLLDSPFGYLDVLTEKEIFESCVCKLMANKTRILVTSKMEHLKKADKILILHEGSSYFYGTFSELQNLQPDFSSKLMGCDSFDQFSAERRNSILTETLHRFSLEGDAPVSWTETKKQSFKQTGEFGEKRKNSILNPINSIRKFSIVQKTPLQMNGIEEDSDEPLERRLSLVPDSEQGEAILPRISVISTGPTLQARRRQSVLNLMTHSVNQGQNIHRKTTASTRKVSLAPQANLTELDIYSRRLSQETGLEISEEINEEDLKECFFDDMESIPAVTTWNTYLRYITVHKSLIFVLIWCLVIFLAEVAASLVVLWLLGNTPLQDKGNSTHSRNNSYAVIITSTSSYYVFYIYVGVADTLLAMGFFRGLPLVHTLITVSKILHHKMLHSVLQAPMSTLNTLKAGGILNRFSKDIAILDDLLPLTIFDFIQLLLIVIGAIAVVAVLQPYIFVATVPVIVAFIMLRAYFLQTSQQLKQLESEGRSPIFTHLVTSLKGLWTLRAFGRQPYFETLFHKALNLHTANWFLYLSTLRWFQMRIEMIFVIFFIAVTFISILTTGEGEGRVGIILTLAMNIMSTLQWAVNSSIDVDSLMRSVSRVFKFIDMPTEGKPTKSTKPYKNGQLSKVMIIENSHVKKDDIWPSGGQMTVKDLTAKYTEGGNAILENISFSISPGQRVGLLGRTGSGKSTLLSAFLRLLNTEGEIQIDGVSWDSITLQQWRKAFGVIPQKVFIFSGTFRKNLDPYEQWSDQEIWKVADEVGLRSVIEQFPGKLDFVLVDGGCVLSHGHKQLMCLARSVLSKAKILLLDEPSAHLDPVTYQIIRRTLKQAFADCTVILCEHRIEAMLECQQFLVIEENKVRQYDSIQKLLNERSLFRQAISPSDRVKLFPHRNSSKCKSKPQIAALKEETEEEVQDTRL
SMILES,plasma membrane CFTR intensity,total CFTR intensity [%]
CC(C)CC(NC(=O)C(NC(=O)OC(C)(C)C)C(C)C)C(=O)NC(CCC(=O)OCc1ccccc1)C(N)=O (stereo not drawn) (Boc-Val-Leu-Glu(OBn)-NH2; configuration not given here),82% (inactive),80
COc1cc(C(=O)OCCCN(C)C)cc(OC)c1OC,89% (inactive),84
NS(=O)(=O)c1cc2c(cc1Cl)NC(CSCc1ccccc1)=NS2(=O)=O,84% (inactive),85
COc1ccc(CC(=O)c2c(O)cc(O)cc2O)cc1OC,83% (inactive),82
O=C1OC(=O)C2C1[C@@H]1CC[C@H]2O1 (stereo not given in full),120% (active),133
C/C(CCc1oc2ccc(Cl)cc2c1-c1ccc(C)o1)=N\O,91% (inactive),97
CC1(C)CC(c2csc(N)n2)CCO1 (stereo not given),90% (inactive),92
Cc1ccc([N+](=O)[O-])cc1NC1OC(CO)C(O)C1O (stereo not given),85% (inactive),85
COc1ccc(/C=C\c2cc(OC)c(OC)cc2CC[N+](C)(C)C)cc1OC,81% (inactive),82
COc1ccc2c(c1)c(=O)oc1cc3occ(C(C)(C)C)c3cc12,92% (inactive),88
CC(C)=CCC/C(C)=C/CC/C(C)=N/O,84% (inactive),87
S=C(c1ccc2c(c1)OCO2)N1CCCCC1,83% (inactive),85
CC(=O)N1CC23C=CC(CC2CC12CCCCCC2)O3 (stereo not given),73% (inactive),77
CCOC(=O)Cc1c(C)nc(N)[nH]c1=O,82% (inactive),81
Cn1cc(CN2CCC(C(=O)N3CCCCC3)CC2)c(-c2ccccc2F)n1,79% (inactive),72
C[C@H]1O[C@H]1P(=O)(O)O,103% (inactive),108
CCOC(=O)C1=C(N)Oc2c(c(=O)[nH]c3ccccc23)C1c1ccccc1 (stereo not given),93% (inactive),96
NCc1ccccc1COc1ccccc1,81% (inactive),83
CS(=O)(=O)Oc1ccc2c(c1)O/C(=C\C=C\c1ccccc1)C2=O,92% (inactive),97
CC1(C)Cc2ccccc2-c2n[nH]c(=S)n21,93% (inactive),97
CC(C)COC(=O)C1C(=O)CC(C)(O)C(C(=O)OCC(C)C)C1c1cccnc1 (stereo not given),93% (inactive),100
N/C(=N/OS(=O)(=O)c1ccc([N+](=O)[O-])cc1)c1ccncc1,87% (inactive),85
Cc1cc(O)c(C(=O)Cc2csc(C)n2)c(O)c1,110% (active),127

SMILES,plasma membrane CFTR intensity,total CFTR intensity [%]
CCOc1ccc(NC(=O)N[C@@H](CCSC)C(=O)OC)cc1,88% (inactive),88
COc1ccc2cc(C3(C)NC(=O)NC3=O)ccc2c1 (stereo not given),89% (inactive),88
CCOC(=O)C1(CCCc2ccccc2)CCN(C2CCN(C(C)=O)CC2)CC1,94% (inactive),101
O=C(O)[C@H](Cc1ccccc1)NC(=O)N1CCC(Cc2ccccc2)CC1,89% (inactive),83
C=CCNc1nc2c(c(=O)n(C)c(=O)n2C)n1CC(=C)C,82% (inactive),80
Cn1nc(-c2ccc(Cl)cc2)nc2c(=O)n(C)c(=O)nc1-2,84% (inactive),86
CCOC(=O)c1ccccc1NC(=O)c1ccc(F)cc1,101% (inactive),103
CC(C)(C)C(=O)NC(=S)NNC(=O)c1ccncc1,94% (inactive),90
Cn1c(=O)c2c(ncn2Cc2ccccc2)n(C)c1=O,81% (inactive),82
CCN(CC)CCNc1ccc(CO)c2sc3ccccc3c(=O)c12,207% (active),238
CN(CCCN1CCOCC1)Cc1cn(C)nc1-c1ccccc1F,84% (inactive),87
CN(C)CCOCCOc1ccc(Cl)cc1Br,81% (inactive),81
CCC(C(=O)OCCN(CC)CC)c1ccccc1 (stereo not given),95% (inactive),100
Cc1cccc(-c2ncc(CN3CCN(CC(C)C)C(CCO)C3)cn2)c1 (stereo not given),80% (inactive),81
O=C(NCCO)c1ccc(Cl)c(Cl)c1,90% (inactive),90
Cn1c(=O)c2nc3ccccc3nc2n(C)c1=O,96% (inactive),90
CSCCC(NC(C)=O)C(=O)Oc1ccc2c3c(c(=O)oc2c1)CCCC3 (stereo not given),80% (inactive),80
Cc1cc(C(=O)NC(CC(C)C)C(=O)O)cc(C)c1[N+](=O)[O-] (stereo not given),73% (inactive),71
CC(=O)c1c[nH]c2ccc(C)cc2c1=O,83% (inactive),84
Cc1cc(OCC(=O)C(C)(C)C)c2c(C)c(C)c(=O)oc2c1,86% (inactive),86
CCOC(=O)C1C2C=CC3(CN(c4ccc(Cl)c(F)c4)C(=O)C13)O2 (stereo not given),84% (inactive),83
CC(C)Cn1c(=S)[nH]c2cc(C(=O)O)ccc2c1=O,78% (inactive),81
